Experimental findings from PubChem BioAssay (NCI) are described below.

This is part of a sample that, as a whole, favours compounds with a hit. Of some 83,000 tested, about 20% had one in any assay.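 Each cell line was grown in a 96-well plate and treated with one concentration of compound for 48 hours. Values below 10 were considered active.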 Values without a mark were called inactive. Calls of active or inactive are those of the source.

What all share (experiment): NCI-60 one-dose screen, 48 h (100 = growth as untreated, 0 = no growth, -100 = all killed)
Conditions in all cases: 10 µM

For assay [1], the system named is NCI-H23 lung.
Assay [2] deals with NCI-H226 lung.
Assay [3] relates to NCI-H322M lung.
For assay [4], the system named is HOP-62 NSCLC.
The subject of assay [5] is NCI-H460 lung.
Assay [6] has as its system HOP-92 NSCLC.
Assay [7] deals with NCI-H522 lung.
For assay [8], the system named is A549/ATCC NSCLC.
In assay [9] the test system is 786-0 renal.
Assay [10] deals with COLO 205 colon.

Turning to `COc1ccc2nc(Nc3cccc(NC(=O)c4ccc(CN5CCN(C)CC5)c(C(F)(F)F)c4)c3)ccc2c1`, the growth in assay [1] was -94.9% (active); in assay [2], -46.9% (active); in [3] it was -64% (active); in assay [4], -77.6% (active); in [5] it was -84.5% (active); in assay [6], -57% (active). In addition, the growth is -85.7% (active) in [7], -54.7% (active) in assay [8], -55.3% (active) in assay [9] and -90.3% (active) in assay [10].
For `COc1ccc(-c2nc(-c3ccccc3)c(-c3ccccc3)n2-c2ccc(S(=O)(=O)Nc3ncccn3)cc2)cc1OC`, the growth in assay [1] is 94.8%; in assay [2], 75.1%; in [3], 77.4%; in assay [4], 76.9%; in [5], 95.6%; in assay [6], 56.6%. The growth in [7] is 89%; in assay [8], 87.6%; in assay [9] it was 64.6%; in assay [10], 133%.
On to `Nc1nnc(-c2c[nH]c3ccc(F)cc23)c(-c2c[nH]c3ncccc23)n1`, for which the growth in assay [1] was 86.6%; in assay [2] it was 57.9%; in assay [3], 61.1%; in assay [4] it was 57.4%; in assay [5], 50.3%; in [6], 81.8%. Further, the growth is 52.7% in assay [7], 74% in assay [8], 44% in assay [9] and 71.8% in assay [10].
On to `COc1ccc(OC)c(/C=N/NC(=O)c2ccc3nc(-c4ccc(Cl)cc4)[nH]c3c2)c1`, for which the growth in [1] is 66.1%; in assay [2], 64.3%; in assay [3], 71.1%; in assay [4] it was 81.6%; in [5] it was 82.5%; in assay [6], 63.4%. Besides, the growth was 59.1% in [7], 91.2% in [8], 73.4% in assay [9] and 81.7% in assay [10].
Take `Cc1cccc2cc(-c3cc(-c4ccccc4)nc(=S)[nH]3)c(Cl)nc12`: the growth in assay [1] was 82.2%; in assay [2], 90.5%; in assay [3], 90.2%; in assay [4], 97.4%; in assay [5] it was 101%; in assay [6], 73.2%. Moreover, the growth in [7] was 64.2%; in assay [8] it was 95.9%; in assay [9], 97.7%; in assay [10] it was 123%.
Consider `C=CCn1c(SCC(=O)Nc2ccc(C(=O)/C=C/c3ccccc3)cc2)nnc1-c1c[nH]c2ccccc12`, for which the growth was 68.3% in assay [1]; 35.4% in [2]; 79.5% in assay [3]; 74.1% in [4]; 78.6% in [5]; 70.4% in assay [6]. The growth in assay [7] was 60.6%; in assay [8], 63.5%; in assay [9] it was 79.1%; in assay [10], 59.7%.
As for `CC[C@]12C=CCN3CC[C@@]4(c5cc(C#CCNc6ccc(C)c(Nc7nccc(-c8cccnc8)n7)c6)c(OC)cc5N(C)[C@H]4[C@@](O)(C(=O)OC)[C@@H]1OC(C)=O)C32` (stereo not given in full), the growth is 56.3% in [1]; 30.6% in assay [2]; 90.8% in assay [3]; 64.2% in assay [4]; 34.1% in [5]; 42.2% in assay [6]. Further, the growth in assay [7] was 58.5%; in [8] it was 36.8%; in assay [9] it was 46.3%; in assay [10], 31.7%.
Turning to `Cc1cc2c(c(O)c1Br)-c1ncoc1C(=O)[C@]1(C)CC[C@H](C(C)C)[C@H]21`, the growth in assay [1] is 36.8%; in assay [2], 38.5%; in [3] it was 65.7%; in assay [4], 38%; in assay [5], 18.4%; in assay [6] it was 35.4%. For the same compound, the growth in [7] was -20.6% (active); in assay [8] it was 16.5%; in [9] it was 66.5%; in assay [10] it was -15.9% (active).
`CCOC(=O)C1=C(N)N(c2ccccc2)C2=C(C(=O)CC(C)(C)C2)C1c1ccccc1OC` (stereo not given): the growth was 98.3% in assay [1]; 101% in assay [2]; 94% in assay [3]; 102% in assay [4]; 115% in assay [5]; 114% in assay [6]. The growth in assay [7] was 95.3%; in assay [8], 103%; in assay [9] it was 97.7%; in assay [10] it was 128%.
Take `CCN1CCN(Cc2ccc(C(=O)Nc3cccc(-c4cn(-c5ccc6oc(=O)ccc6c5)nn4)c3)cc2C(F)(F)F)CC1`: the growth in assay [1] is -100% (active); in assay [2], -82.1% (active); in [3] it was -100% (active); in assay [4] it was -99.5% (active); in assay [5], -100% (active); in assay [6] it was -18% (active). In addition, the growth in assay [7] was -100% (active); in assay [8] it was -100% (active); in [9], -100% (active); in [10], 48.1%.
With `COc1ccc(-c2cc(C(=O)N=Nc3c(O)[nH]c4ccccc34)c3ccccc3n2)cc1`, the growth was -36.4% (active) in assay [1]; -36% (active) in [2]; 6.23% (active) in assay [3]; -42.7% (active) in assay [4]; -70.4% (active) in assay [5]; -46.5% (active) in [6]. For the same compound, the growth was 24.3% in [7], -37.4% (active) in assay [8], -40.9% (active) in assay [9] and -5.77% (active) in assay [10].
Regarding `N#Cc1ccc(-c2nn(-c3ccc(C(=O)O)cc3)cc2CNc2cccc(Br)c2)cc1`, the growth was 10.6% in assay [1]; 44.4% in assay [2]; 85.5% in assay [3]; 42% in [4]; 37.8% in assay [5]; 56.5% in [6]. Moreover, the growth was 73.4% in assay [7], 55.7% in [8], 45% in assay [9] and 117% in assay [10].
For `O=C1Nc2cc(Cl)ccc2/C1=C/c1cccc(OCc2ccc(Br)cc2F)c1`, the growth in assay [1] was 28.5%; in assay [2], 37.4%; in assay [3], 54%; in assay [4], 11.1%; in assay [5] it was 0.927% (active); in assay [6], 6.98% (active). For the same compound, the growth is -2.73% (active) in [7], 29.7% in assay [8], 17.9% in assay [9] and 3.13% (active) in [10].
